In the library only some 19% were active in any assay of this set; here they are far more common.
IL1B secr inh – inhibitors of inflammasome signaling (IL-1 beta secretion); THP-1 LPS/ATP IL-1B secretion, AlphaLISA, 16 h; stronger effect = lower value; activity change, % at 57.5 µM; 360,000 tested, 4.7% active; AID 743279; in the data active = activity change below about -50%; inconclusive = mostly about -30% to -49%; note: % is set by controls: 0 for no effect and ±100 for the full control effect
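Secreted IL-1B measured by AlphaLISA bead assay after 16 h compound exposure of THP-1 cells; compounds (final up to 57.5 uM) added 1 h before LPS (250 ng/mL) and ATP (1.25 mM) stimulation; lower signal means less secretion.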
DT40 TDP1 no CPT – qHTS for Inhibitors of human tyrosyl-DNA phosphodiesterase 1 (TDP1): qHTS in cells in absence of CPT. DT40 Tdp1-/- hTDP1 cells, no CPT, ATP luminescence, 48 h. Potency, µM (highest dose often 46.2 µM), for the others: top-dose activity change, negative = growth inhibition, usual class: inhibitors. 420,000 tested, 15% active. AID 686978, 2013; note: potency is the fitted concentration of half-maximal effect; % is set by controls: 0 for no effect and ±100 for the full control effect; nearly all actives have a fitted effect of over 55% in size
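A cellular qHTS used chicken DT40 cells lacking endogenous Tdp1 but carrying stably transfected human TDP1. Compounds were applied without camptothecin, and cell growth kinetics were judged by ATP-dependent luminescence after ≥48 hr.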
TDP1 cell CPT – growth inhibition of DT40 Tdp1-/-;hTDP1 cells with camptothecin (screen for TDP1 inhibitors) | 420,000 tested, 12% active | chicken DT40 Tdp1-/-;hTDP1 cells + 20 nM CPT, ATP luminescence, 48 h | Potency, µM (series often up to 46.2 µM), for inactives: at the highest dose activity change, negative = growth inhibition, hits mostly inhibitors; note: potency is the fitted concentration of half-maximal effect; % is set by controls: 0 for no effect and ±100 for the full control effect; nearly all actives have a fitted effect of over 55% in size
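Chicken DT40 Tdp1-/- cells complemented with human TDP1, 400 cells/well, exposed to compounds plus 20 nM camptothecin for at least 48 h at 37 C; viability read as ATP content by CellTiter-Glo luminescence.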
TDP1 inh – blocks human tyrosyl-DNA phosphodiesterase 1; Potency, µM (top dose mostly 130 µM), for inactives: at the highest dose activity change, negative = inhibition, actives largely listed as inhibitors; 350,000 tested, 0.28% active; recombinant TDP1, AlphaScreen DNA substrate cleavage; note: potency is the fitted concentration of half-maximal effect; % is set by controls: 0 for no effect and ±100 for the full control effect; nearly all actives have a fitted effect of over 40% in size
Target sequence (Q9NUW8 whole entry, looked up): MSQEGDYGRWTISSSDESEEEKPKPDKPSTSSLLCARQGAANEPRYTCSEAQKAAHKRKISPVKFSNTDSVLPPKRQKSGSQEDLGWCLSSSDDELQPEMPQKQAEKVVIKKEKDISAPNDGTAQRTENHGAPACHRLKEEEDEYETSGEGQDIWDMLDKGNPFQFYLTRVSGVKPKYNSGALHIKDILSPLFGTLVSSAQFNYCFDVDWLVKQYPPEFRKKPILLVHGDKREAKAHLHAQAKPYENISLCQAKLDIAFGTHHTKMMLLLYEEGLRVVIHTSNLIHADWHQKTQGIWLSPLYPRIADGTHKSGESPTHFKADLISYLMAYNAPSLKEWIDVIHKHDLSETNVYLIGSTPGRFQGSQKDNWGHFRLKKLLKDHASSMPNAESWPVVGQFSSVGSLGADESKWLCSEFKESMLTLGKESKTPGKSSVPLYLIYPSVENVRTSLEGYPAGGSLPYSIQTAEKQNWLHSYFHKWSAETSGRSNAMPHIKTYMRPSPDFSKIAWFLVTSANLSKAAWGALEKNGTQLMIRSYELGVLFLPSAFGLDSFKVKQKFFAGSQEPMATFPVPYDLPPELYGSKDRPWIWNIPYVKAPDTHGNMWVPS
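Recombinant E. coli-expressed Tdp1 (1 nM) preincubated with compound 15 min at RT, then 5'-biotin/3'-phosphotyrosine-FITC DNA substrate (15 nM) added for 5 min. AlphaScreen beads (10 ug/ml) added, 10 min RT; tyrosine-FITC cleavage read as signal loss.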
HepG2 tox – HepG2 cytotoxicity, counter-screen for TGF-b inhibitors | HepG2 CAGA-GFP viability, ATP luminescence, 18 h | Potency, µM (series often up to 46.1 µM), without a hit: at the top dose activity change, negative = cytotoxicity, most hits filed as cytotoxic | 410,000 tested, 0.76% active | AID 588856; note: potency is the fitted concentration of half-maximal effect
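HepG2 CAGA-GFP cells (1000/well, DMEM with 1% FBS) received compound, then TGF-beta at 500 pg/mL final, and were incubated 18 hours at 37 degrees C. Viability was read by CellTiter-Glo luminescence. Media-only wells were set as complete cell-killing and DMSO as no toxicity.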
TGFb SMAD3 inh – blocks TGF-b signaling; HepG2 CAGA-GFP TGF-b/SMAD3 reporter, GFP fluorescence, 18 h; TGF-beta stimulated, 500 pg/mL final; Potency, µM (series often up to 46.1 µM), inactives show at the highest dose activity, negative = inhibition, most hits filed as inhibitors; 410,000 tested, 1.2% active; AID 588855; note: potency is the fitted concentration of half-maximal effect; % is set by controls: 0 for no effect and ±100 for the full control effect; nearly all actives have a fitted effect of over 65% in size
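HEPG2 CAGA-GFP, 1000 cells/well; 2 h settle, 37 C; cpd via pin tool; TGF-b 500 pg/mL final; 18 h, 37 C; GFP imaging ex488/em500-530; %Activity normalised to -TGF-b and +DMSO controls; CRC fit, curve class.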
Numbers without * were called inactive; ? = inconclusive; . = no result shown. Unless noted, calls come from the whole dose curve; as a rule, active = well fitted curve in the direction sought with a large enough effect; inconclusive = small, poorly fitted or top-dose-only effect, or another doubt; inactive = no such curve, though single readings can be large; an effect the other way counts as inactive or inconclusive.

SMILES	IL1B secr inh	DT40 TDP1 no CPT	TDP1 cell CPT	TDP1 inh	HepG2 tox	TGFb SMAD3 inh
CN(C(=O)Cn1nnc(-c2ccc(S(C)(=O)=O)cc2)n1)c1ccccc1	.	-11%	1%	-1%	-5%	?
Cn1ncc(N=Cc2c(O)ccc3ccccc23)c1C(=O)Nc1cccc(Cl)c1	18	23µM*	?	8%	0%	0%
COc1ccc(Nc2nc3ccccc3nc2NS(=O)(=O)c2cccs2)c(OC)c1	0	-18%	-23%	0%	2%	1%
CC(C)c1nc2ccc(C(=O)NCCCN3CCN(c4ccc(F)cc4)CC3)cc2o1	.	?	?	8%	-28%	?
Cc1ccc(S(=O)(=O)NNc2nc3ccccc3nc2C(F)(F)F)cc1	-11	18µM*	?	10%	-28%	?
CCOc1cc(C(=O)Nc2ccc(S(=O)(=O)NC3=NCCCCC3)cc2)cc(OCC)c1OCC	-4	?	?	-1%	0%	2%
CC(=O)Nc1ccc2nc(-c3cccn3C)[nH]c2c1	-13	-3%	-20%	.	2%	5%
COc1ccc(OC)c(C2=NS(=O)(=O)N(C)C(C(=O)Nc3cccc(C(C)=O)c3)=C2)c1	-1	?	21µM*	4%	-5%	6%
CCC(c1nnnn1-c1ccc2c(c1)OCCO2)N1CCN(c2ccc(OC)cc2)CC1 (centres undefined)	-7	?	21µM*	.	.	.
Cc1cnc(CNc2ncnc3ccc(-c4ccccc4C)cc23)cn1	.	?	16µM*	.	.	.
O=C(NC1CCC(O)CC1)C1CCN(S(=O)(=O)c2c(Cl)cccc2Cl)CC1 (centres undefined)	28	3%	-5%	0%	-5%	-2%
CNC(=S)Nc1ccc2nc(C)oc2c1	13	4%	0%	0%	0%	-20%
CC(=O)NS(=O)(=O)c1ccc(NC(=O)c2cccc3ccccc23)cc1	5	-23%	-25%	.	-16%	0%
CN(C)c1ccc(C(=O)/C=C/c2cccnc2)cc1	-16	?	?	.	-65%	?
CCOC(=O)[C@]12CCCC=C1N(CCC1=CCCCC1)C(=O)[C@H](CC(=O)NCc1cccc3ccccc13)C2	13	16µM*	?	.	.	.
CCOc1cc(CNc2ccc(N3CCCCC3)cc2)cc(Br)c1OCC(=O)NC(C)(C)C	-86*	16µM*	?	11%	-35%	?
O=[N+]([O-])c1ccc(-c2c(-c3ccccc3)ncc3cc(F)ccc23)cc1	23	18µM*	15µM*	5%	-25%	-6%
Nc1nc(SCc2ccc([N+](=O)[O-])cc2)c2ncn([C@@H]3O[C@H](CO)[C@@H](O)[C@H]3O)c2n1	.	-27%	-2%	10%	.	.
CCc1cccc(CC)c1NC(=O)c1ccc(-c2cc(Cl)ccc2Cl)o1	35	?	?	.	-1%	-8%
CCCCN(CCCC)C(=O)CN(C)S(=O)(=O)c1ccc2c(c1)c(=O)n(C)c(=O)n2C	.	?	23µM*	8%	-14%	?
CCOc1ccc(CC(=O)NCc2ccc3c(c2)CCN3C(=O)c2ccccc2)cc1OCC	.	?	16µM*	1%	0%	19%
Fc1ccccc1C1c2cccn2CCN1C(=S)Nc1ccc(Br)cc1 (centres undefined)	-86*	?	21µM*	5%	-5%	22µM*
CCOc1ccc(NC(=O)c2cnn3c2NC(c2cccc(OC)c2)=CC3c2ccccc2)cc1 (centres undefined)	.	21µM*	21µM*	5%	0%	1%
CCOc1ccc(OCC(=O)NCCS(=O)(=O)N2CCN(c3ccc(OC)cc3)CC2)cc1	.	-18%	-2%	4%	6%	2%
OCl	.	-4%	-2%	-6%	.	.
SMILES	IL1B secr inh	DT40 TDP1 no CPT	TDP1 cell CPT	TDP1 inh	HepG2 tox	TGFb SMAD3 inh
COc1ccc2cc(C3C(C#N)=C(N)OC(C)=C3C(C)=O)c(Cl)nc2c1 (centres undefined)	-3	21µM*	?	5%	-36%	?
CC(C)Oc1ccc(CNC(=O)Cn2ncn3nc(-c4cccs4)cc3c2=O)cc1	.	-29%	-29%	3%	-23%	8%
CC(C)(C)C(=O)Nc1ccccc1C(=O)OCc1cc(=O)n2ccsc2n1	.	-3%	-1%	6%	4%	27%
Cc1ccc(S(=O)c2snnc2C)cc1 (centres undefined)	-18	-10%	-5%	.	-1%	8%
COc1cccc(C2=CC(c3cccc(OC)c3OC)n3nnnc3N2)c1 (centres undefined)	-18	16µM*	12µM*	7%	-40%	-12%
OC1C=CSc2nc3ccccc3n21 (centres undefined)	?	15µM*	13µM*	3%	-1%	3%
CCOc1ccc(N(CC(=O)NC2CCCC2)S(=O)(=O)c2c(C)noc2C)cc1	-2	-27%	-29%	4%	7%	3%
CCOc1cc(CNc2ccc(S(N)(=O)=O)cc2)ccc1OCC(=O)NC(C)(C)C	0	?	-23%	0%	27%	27%
Cc1cnc2ccccc2c1C	.	-19%	2%	.	-6%	-17%
Cc1ccc(NC(=O)/C(C#N)=C(\N)C(Cl)(Cl)Cl)nc1	-100*	2.1µM*	0.58µM*	5%	-38%	?
